Screening results as filed in PubChem.
Hits are enriched below; roughly 7.4% of the tested compounds scored in any of these assays.
SNCA viab count: counter-screen for SNCA expression inhibitors: cell viability; HEK-293-SNCA-luc viability, GF-AFC fluorescence, 24 h; Potency, µM (highest dose often 57.1 µM), without a hit: at the top dose activity change, negative = cytotoxicity, usual class: cytotoxic; hit rate 0.12% among 150,000; AID 1671193;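 note: 0% = DMSO-treated cells and -100% = medium-only wells without cells; nearly all actives have a fitted effect of over 30% in size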
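HEK-293-SNCA-luc cells (1500/well) plated 24 h, then exposed 24 h to a dilution series; GF-AFC added 30 min at 37C, fluorescence 405/540 nm; normalised to medium-only and DMSO wells, Hill fit.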
Luciferase inh: Photinus pyralis luciferase inhibition. P08659. purified P. pyralis luciferase, luminescence, biochemical. Potency, µM (doses to about 115 µM), actives largely listed as inhibitors. hit rate 2.5% among 76,000. AID 1347043; note: nearly all actives have a fitted effect of over 65% in size
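FLuc 10nM, D-luciferin 10uM, ATP 10uM, Mg acetate 10mM, Tris acetate pH 7.5, Tween/BSA; cpd qHTS; enzyme added last; CCD luminescence.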
HEK293 tox: kills HEK 293 cells; HEK 293 viability, ATP luminescence (CellTiter-Glo), 48-72 h; Potency, µM (highest dose often 115 µM), inactives show at the highest dose activity change, negative = cytotoxicity, actives largely listed as inhibitors; hit rate 6.6% among 94,000; note: nearly all actives have a fitted effect of over 60% in size
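CellTiter-Glo luminescence (cellular ATP) was read after 48 or 72 hr of compound exposure at 37 degree Celsius. Cells were HEK 293 plated at 250 cells/well.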
NIH3T3 tox: cytotoxic compounds in NIH 3T3 cells. Potency, µM (highest dose often 96.7 µM), inactives show top-dose activity change, negative = cytotoxicity, hits mostly inhibitors. NIH 3T3 viability, CellTiter-Glo ATP luminescence, 48-72 h. hit rate 4.3% among 94,000; note: nearly all actives have a fitted effect of over 55% in size
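ATP-dependent luminescence (CellTiter-Glo) served as the viability signal for NIH 3T3 cells treated with compound for 48 or 72 hr at 37 °C.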
SNCA expr inhib: inhibitors of alpha-synuclein (SNCA) gene expression | HEK-293 SNCA-luciferase knock-in, luminescence, 24 h | Potency, µM (doses to about 57.2 µM), without a hit: top-dose activity change, negative = inhibition, most hits filed as inhibitors | hit rate 0.17% among 140,000;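 note: plate controls were DMSO cells for no effect and cell-free wells for full effect; nearly all actives have a fitted effect of over 45% in size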
NPR1 antag: antagonists of human natriuretic peptide receptor Npr1. P16066. HEK293 hNpr1 GloSensor cGMP, ANP-stimulated luminescence. Potency, µM (top dose mostly 46.3 µM), without a hit: at the highest dose activity change, negative = inhibition, usual class: inhibitors. hit rate 1.6% among 76,000. AID 1347048; calls by dose curve; note: nearly all actives have a fitted effect of over 60% in size
Target sequence (P16066 whole entry, looked up): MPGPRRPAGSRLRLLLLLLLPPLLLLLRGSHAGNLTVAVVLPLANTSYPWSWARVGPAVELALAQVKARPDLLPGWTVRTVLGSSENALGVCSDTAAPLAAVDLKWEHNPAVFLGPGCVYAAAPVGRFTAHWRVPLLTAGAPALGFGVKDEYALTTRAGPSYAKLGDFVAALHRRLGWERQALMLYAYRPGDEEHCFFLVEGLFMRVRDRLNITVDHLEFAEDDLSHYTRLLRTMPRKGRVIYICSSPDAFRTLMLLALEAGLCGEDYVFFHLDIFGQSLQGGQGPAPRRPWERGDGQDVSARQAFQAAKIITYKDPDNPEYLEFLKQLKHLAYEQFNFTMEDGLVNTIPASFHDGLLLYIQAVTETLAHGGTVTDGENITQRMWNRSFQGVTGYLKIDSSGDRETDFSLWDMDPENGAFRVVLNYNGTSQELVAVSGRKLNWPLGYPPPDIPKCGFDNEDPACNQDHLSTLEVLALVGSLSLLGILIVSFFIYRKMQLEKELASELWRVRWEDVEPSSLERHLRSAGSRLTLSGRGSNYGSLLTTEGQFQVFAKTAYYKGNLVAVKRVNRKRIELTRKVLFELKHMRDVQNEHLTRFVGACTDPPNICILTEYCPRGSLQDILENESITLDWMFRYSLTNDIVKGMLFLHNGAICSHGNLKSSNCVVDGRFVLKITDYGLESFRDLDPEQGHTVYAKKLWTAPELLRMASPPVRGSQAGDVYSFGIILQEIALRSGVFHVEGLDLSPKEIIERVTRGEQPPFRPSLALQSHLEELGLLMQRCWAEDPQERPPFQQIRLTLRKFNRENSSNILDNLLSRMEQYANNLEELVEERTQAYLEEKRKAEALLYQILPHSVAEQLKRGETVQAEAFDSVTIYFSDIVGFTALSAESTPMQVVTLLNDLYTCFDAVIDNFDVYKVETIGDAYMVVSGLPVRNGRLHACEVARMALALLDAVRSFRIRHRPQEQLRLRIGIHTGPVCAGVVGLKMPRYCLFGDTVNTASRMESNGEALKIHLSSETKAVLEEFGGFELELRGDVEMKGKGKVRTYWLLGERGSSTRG
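HEK293 cells stably expressing human Npr1 and cGMP GloSensor pGS-40F, loaded 2 h with 2% GloSensor reagent, given compound 30 min at room temperature. Luminescence read before and 20 min after 0.1 nM hNppA.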
The depositor's hits bear a star; i = inactive; ? = inconclusive; · = no result given; [ ] = dose if it differs, or a comment. Unless noted, calls come from the whole dose curve; as a rule, active = well fitted curve in the direction sought with a large enough effect; inconclusive = small, poorly fitted or top-dose-only effect, or another doubt; inactive = no such curve, though single readings can be large; an effect the other way counts as inactive or inconclusive. Unless noted, % is set by controls: 0 for no effect and ±100 for the full control effect; potency is the fitted concentration of half-maximal effect.

SMILES | SNCA viab count | Luciferase inh | HEK293 tox | NIH3T3 tox | SNCA expr inhib | NPR1 antag
CNC(=O)[C@@H]1C[C@@H](n2cc(CNC(=O)Nc3ccc(F)cc3F)nn2)CN1 | 5% | i | -4% | -4% | -13% | 4%
O=S(=O)(N[C@H]1[C@H](O)[C@H](O)C[C@@H]1C1CCCCC1)c1ccccc1 | 2%[87.6 µM] | i | 1%[172 µM] | 3%[174 µM] | -3%[87.6 µM] | -6%[70.6 µM]
CC1(C)[C@H](Cc2cc(CN3CCN(c4ccccc4)CC3)on2)C[C@@H]1NCC1CC1 | -20%[87.6 µM] | i | 89µM* | ? | 6%[87.6 µM] | 2%[70.6 µM]
Cc1nn(-c2ccc(C(C)(C)C)cc2)c(C)c1[C@@H]1C=C[C@@H](NC(=O)CCC(=O)O)C1 | 4%[87.6 µM] | 20µM* | ? | -22%[174 µM] | 29%[87.6 µM] | 1%[70.6 µM]
O=C(NCc1ccccn1)c1csc(N2CCN(c3ccccc3)CC2)n1 | -2% | i | 40µM* | ? | 1% | -20%
CCOC(=O)c1ccc(NC(=O)c2ccc3c(c2)N(C)C2CCCCN2C3=O)cc1 (stereo not given) | 8%[12.5 µM] | i | 35µM* | ? | 6% | 0%
O=C(COc1ccc(F)cc1)N1CC(Oc2ccc(-c3nc(-c4ccccc4)no3)cc2)C1 | -2% | ? | ? | -15% | -3% | -3%
COc1cc(CCc2ccc(OCC=C(C)C)cc2)cc(OC)c1OC | -3% | · | · | · | · | ·
COc1ccccc1Nc1ccnc(N2CCN([S+](=O)([O-])c3cccc(C(F)(F)F)c3)CC2)n1 | -12% | · | ? | ? | ? | ·
CC(C)CN1CC(CNC(=O)c2ccc(Oc3ccccc3)cc2)Oc2ccnc(-c3ccc(OCC(=O)O)cc3)c2C1=O (stereo not given) | -1% | i | i | ? | -6% | -2%
N#Cc1ccc(C(=O)Nc2ccc([C@@H](O)[C@H]3COCC(=O)N3Cc3ccc(F)cc3)cc2)cc1 | 0% | i | ? | -29% | 38% | 0%
CCC(c1cccs1)N1C(=O)[C@H]2CN(S(=O)(=O)c3ccccc3Cl)C[C@H]2C1=O (stereo not given in full) | -12% | i | -40% | -22% | -9% | -13%
Cc1ccccc1Cn1cc(-c2ccncc2)cc1C(=O)N1CCCC(C)C1 (stereo not given) | 3% | i | 45µM* | ? | 1% | -8%
CCN1c2cc(C(=O)Nc3cccc(Cl)c3)ccc2C(=O)N2CCCCC21 (stereo not given) | 12%[12.5 µM] | i | 32µM* | ? | -5% | 3%
CCc1ccc(C(=O)N2CCC(Oc3nccnc3N(C)C)C2)cc1 (stereo not given) | -18% | ? | ? | -4% | 120% | -18%
COc1cccc(CN2CCOC3CCN(Cc4ccc(F)cc4F)CC3C2=O)c1 (stereo not given) | 2%[87.6 µM] | i | ? | ? | -5%[87.6 µM] | -10%[70.6 µM]
C[C@@H](NC(=O)[C@H](O)c1cc(F)cc(F)c1)C(=O)N[C@@H]1C(=O)N(C)c2ccccc2-c2ccccc21 | -5% | · | · | · | · | ·
COc1cccc(Nc2cnc3ccc(-c4ccc(F)cc4)nn23)c1 | -2%[87.6 µM] | i | 100µM* | ? | 16%[87.6 µM] | -15%[70.6 µM]
Cc1ccc(-c2cc(C(=O)N3CCC(Cc4nncn4C(C)C)CC3)c3ccccc3n2)cc1C | -29% | 5.6µM* | 13µM* | ? | ? | -27%
CS(=O)(=O)N1CCc2ccc(C(=O)Nc3ccc(F)cc3)cc21 | -5% | 8.9µM* | ? | -21% | -24% | ?
O=C(NC1CCCc2c1[nH]c1ccc(F)cc21)c1n[nH]c2c1CCC2 (stereo not given) | -10% | i | 35µM* | 35µM* | -2% | -27%
C=CCCC(CN1CCCOCC1)Oc1cc(C#N)ccn1 (stereo not given) | 1% | i | -5% | -4% | -23% | 15%
Cc1nc(CC2CCN(C(=O)Nc3ccc4c(c3)OCCO4)CC2)n[nH]1 | 5% | 45µM* | -7% | i | ? | -29%
